From PubChem BioAssay (EPA / NIEHS)
The source made the active and inactive calls. The calls were made as follows: active = hit-call score of the fitted dose curve at least 0.9, where 1 is the maximum; inactive = score below 0.9.

Key:
[1] = read-out: Thrombomodulin, THBD (gene 7056); experiment: BSK_3C_Thrombomodulin: BioMAP Diversity Plus: 3C Assay for Thrombomodulin Biomarker Activity (AID 2283029); settings: primary human endothelial cells (HUVEC); actives raise or lower the signal
In short: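 Endothelial cells from umbilical vein are dosed with test chemical and incubated 24 h. Thrombomodulin is then quantified by ELISA, with DMSO serving as negative control and activity baseline.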

[2] = read-out: Urokinase-type plasminogen activator receptor (uPAR), PLAUR (gene 5329); experiment: BSK_4H_uPAR: BioMAP Diversity Plus: 4H Assay for Urokinase-type plasminogen activator receptor (uPAR) Biomarker Activity (AID 2283030); settings: primary human endothelial cells (HUVEC); actives raise or lower the signal
In short: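 uPAR level read by ELISA on HUVEC cultures (BioMAP 4H) 24 h post-dosing, analyzed for gain or loss relative to DMSO. Parallel SRB staining assessed overt cytotoxicity.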

[3] = read-out: Vascular endothelial growth factor receptor 2 (Homo sapiens) (UniProt P35968); experiment: BSK_4H_VEGFRII: BioMAP Diversity Plus: 4H Assay for Vascular endothelial growth factor receptor 2 (VEGFR2) Biomarker Activity (AID 2283031); settings: primary human endothelial cells (HUVEC); actives raise or lower the signal;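 as to AC50: cell-surface VEGFR2 protein level quantified by ELISA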
In short: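 Measured by ELISA after 24 h of compound treatment: VEGFR2 on primary human umbilical vein endothelial cells, fitted in both directions relative to DMSO. Parallel cultures received SRB staining (560 nm) for overt cytotoxicity.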

[4] = read-out: Human Leukocyte Antigen - DR isotype (HLADR), HLA-DRA (gene 3122); experiment: BSK_BE3C_HLADR: BioMAP Diversity Plus: BE3C Assay for Human Leukocyte Antigen - DR isotype (HLADR) Biomarker Activity (AID 2283032); settings: primary human bronchial epithelial cells; actives raise or lower the signal
In short: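 Chemicals are dosed onto BE3C bronchial epithelial cultures of human origin and left 24 h. HLA-DR is then measured by ELISA, and the endpoint is fitted in both directions using DMSO as the activity baseline.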

[5] = read-out: Vascular cell adhesion molecule 1 (VCAM1), VCAM1 (gene 7412); experiment: BSK_4H_VCAM1: BioMAP Diversity Plus: 4H Assay for Vascular cell adhesion molecule 1 (VCAM1) Biomarker Activity (AID 2283033); settings: primary human endothelial cells (HUVEC); actives raise or lower the signal
In short: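 Chemicals are added to primary human umbilical vein endothelial cells. After 24 h, VCAM-1 levels are measured by ELISA. Values come from bidirectional fitting referenced to DMSO.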

[6] = read-out: Interferon-gamma inducible Protein 10 (IP10), CXCL10 (gene 3627); experiment: BSK_BE3C_IP10: BioMAP Diversity Plus: BE3C Assay for Interferon-gamma inducible Protein 10 (IP10) Biomarker Activity (AID 2283034); settings: primary human bronchial epithelial cells; actives raise or lower the signal
In short: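 IP-10 quantified by ELISA serves as the endpoint. Cells: primary human bronchial epithelium, read 24 h after compound addition. Activity is derived by bidirectional fitting with DMSO as negative control.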

[7] = read-out: Monokine induced gamma interferon (MIG), CXCL9 (gene 4283); experiment: BSK_BE3C_MIG: BioMAP Diversity Plus: BE3C Assay for Monokine induced gamma interferon (MIG) Biomarker Activity (AID 2283035); settings: primary human bronchial epithelial cells; actives raise or lower the signal
In short: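 ELISA quantified MIG after 24 h exposure of primary bronchial epithelial cultures, analysed in both directions relative to DMSO. Cytotoxicity tracked in parallel cultures by sulforhodamine B staining.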

[8] = read-out: Transforming growth factor beta 1 (TGFb1), TGFB1 (gene 7040); experiment: BSK_BE3C_TGFb1: BioMAP Diversity Plus: BE3C Assay for Transforming growth factor beta 1 (TGFb1) Biomarker Activity (AID 2283036); settings: primary human bronchial epithelial cells; actives raise or lower the signal
In short: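 Bronchial epithelial primary cells are treated with test chemical, then TGF-b1 is quantified by ELISA after 24 hours. Values derive from bidirectional fitting against DMSO, with cytotoxicity checked by SRB staining in parallel cultures.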

[9] = read-out: Plasminogen activator inhibitor-1 (PAI1), SERPINE1 (gene 5054); experiment: BSK_BE3C_PAI1: BioMAP Diversity Plus: BE3C Assay for Plasminogen activator inhibitor-1 (PAI1) Biomarker Activity (AID 2283037); settings: primary human bronchial epithelial cells; actives raise or lower the signal
In short: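 Values derive from bidirectional fitting against DMSO baseline of PAI-1 levels, measured by ELISA in human bronchial epithelial cells 24 h after compound addition.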

[10] = read-out: urokinase plasminogen activator (uPA), PLAU (gene 5328); experiment: BSK_BE3C_uPA: BioMAP Diversity Plus: BE3C Assay for urokinase plasminogen activator (uPA) Biomarker Activity (AID 2283038); settings: primary human bronchial epithelial cells; actives raise or lower the signal
In short: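 ELISA for uPA on human primary bronchial epithelial cultures 24 h post-treatment, gain or loss against DMSO. Parallel SRB staining (0.1% after 10% TCA fixation, 560 nm) assessed overt cytotoxicity.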

Measured: AC50

C1CC2OC2CC1C1CO1 (configuration not stated)
inactive: all assays above

Clc1ccc(C(Cl)(Cl)Cl)cc1
not listed: [2]
inactive: all other assays above

Cc1cccc(C)c1N
not listed: [2]
inactive: all other assays above

CCCCCCCCOC(=O)c1ccccc1C(=O)OCCCCCCCC
not listed: [2]
inactive: all other assays above

Oc1ccc(C(c2ccc(O)cc2)(C(F)(F)F)C(F)(F)F)cc1
active: [1] 21.3 µM | [4] 20.1 µM | [5] 29.3 µM | [6] 24.1 µM | [7] 37.3 µM | [8] 28.5 µM | [9] 21.4 µM | [10] 38.2 µM
inactive: [3]

COS(=O)(=O)OC
not listed: [2]
inactive: all other assays above

CC(C)(c1ccccc1)c1ccc(O)cc1
active: [4] 30.4 µM | [5] 32.1 µM | [6] 30.5 µM | [7] 32.2 µM | [8] 33.4 µM | [9] 34.1 µM
inactive: [1] | [3] | [10]

Cc1ccccc1CO[C@@H]1C[C@@]2(C(C)C)CC[C@]1(C)O2
active: [10] 11.2 µM
not listed: [2]
inactive: all other assays above

O=S(=O)(O)C(F)(F)C(F)(F)C(F)(F)C(F)(F)C(F)(F)C(F)(F)F
not listed: [2]
inactive: all other assays above

CCC(=O)O[C@H]1CC[C@H]2[C@@H]3CCC4=CC(=O)CC[C@]4(C)[C@H]3CC[C@]12C
active: [3] 28 µM | [4] 32.9 µM | [5] 37.4 µM
not listed: [2]
inactive: all other assays above

CCCCCCCCCC[N+](C)(C)CCCCCCCCCC
inactive: [1]
active: [3] 2.01 µM | [4] 4.45 µM | [6] 5.48 µM | [7] 8.77 µM | [8] 5.35 µM | [9] 3.71 µM | [10] 5.43 µM

Cc1cc(O)ccc1Cl
not listed: [2]
inactive: all other assays above

CCCN(CCC)N=O
not listed: [2]
inactive: all other assays above

O=C(NC(=O)c1c(F)cccc1F)Nc1cc(Cl)c(OC(F)(F)C(F)F)c(Cl)c1
not listed: [2]
inactive: all other assays above

N#Cc1ccc(N(CC(N)=O)CC(F)(F)F)cc1C(F)(F)F
not listed: [2]
inactive: all other assays above

Clc1ccc(C(c2ccccc2Cl)C(Cl)(Cl)Cl)cc1 (configuration not stated)
active: [3] 17.2 µM
not listed: [2] | [5]
inactive: all other assays above

Nc1ccc(-c2ccc(N)cc2)cc1
not listed: [2]
inactive: all other assays above

c1ccc(-c2ccccc2)cc1
not listed: [2] | [3]
inactive: all other assays above

CCNc1nc(NC(C)C)nc(SC)n1
not listed: [2]
inactive: all other assays above

Sc1ccccc1
not listed: [2]
inactive: all other assays above

c1cc2ccc3cccc4ccc(c1)c2c34
active: [5] 15.5 µM
not listed: [2]
inactive: all other assays above

Cc1ccc(O)c(C)c1
active: [5] 5.94 µM
not listed: [2]
inactive: all other assays above

ClC1=C(Cl)[C@]2(Cl)[C@@H]3[C@@H]4C[C@@H]([C@H]5O[C@@H]45)[C@@H]3[C@@]1(Cl)C2(Cl)Cl
not listed: [2]
inactive: all other assays above

C[C@]12CCC(=O)C=C1CC[C@@H]1[C@@H]2CC[C@]2(C)C(=O)CC[C@@H]12
not listed: [2]
inactive: all other assays above

CCC(C)c1cc([N+](=O)[O-])cc([N+](=O)[O-])c1O (configuration not stated)
active: [3] 8.81 µM | [4] 20 µM | [5] 9.62 µM | [6] 1.87 µM | [8] 0.911 µM | [9] 1.39 µM | [10] 4.72 µM
inactive: [1] | [7]

Cc1cc(-c2ccc(N)c(C)c2)ccc1N
not listed: [2]
inactive: all other assays above

CN(C)CCO
not listed: [2]
inactive: all other assays above

CCOC(=O)C(O)(c1ccc(Cl)cc1)c1ccc(Cl)cc1
active: [3] 27.9 µM | [5] 30.7 µM | [6] 31.1 µM | [9] 14.7 µM
not listed: [2]
inactive: all other assays above

CCC(C)(CC)c1cc(NC(=O)c2c(OC)cccc2OC)on1
not listed: [2]
inactive: all other assays above

CCOCCOC(C)=O
not listed: [2]
inactive: all other assays above

COc1ccc(O)c(C(C)(C)C)c1
not listed: [2] | [8]
inactive: all other assays above

O=NN(c1ccccc1)c1ccccc1
not listed: [2]
inactive: all other assays above

CCSC(=O)N(CC)C1CCCCC1
not listed: [2]
inactive: all other assays above

CCC(C)(c1ccc(O)cc1)c1ccc(O)cc1
active: [4] 24.5 µM | [6] 28.9 µM | [10] 4.96 µM
not listed: [2] | [5]
inactive: all other assays above
